From the supplement of paper PMC12067093, “Discovery and optimisation of a covalent ligand for TRIM25 and its application to targeted protein ubiquitination” (Chemical Science, 2025)
The full data set covers some 21,000 targets. This sample favours those with the largest changes.

Compound: Cc1cc(ccc1-c1ccccc1)C(=O)N1CCCN(CC1)C(=O)CCl [compound 10]
Assay: probe-labelled cysteine peptide fold change vs DMSO (competition) (log2 fold change); higher = less target engagement (more negative = stronger competition)
Settings: THP-1, incubation time: 4 h
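Note: competitive profiling in live THP-1 cells: cysteine peptides tagged with an iodoacetamide desthiobiotin (IA-DTB) probe, intensity after compound treatment relative to DMSO-treated cells.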

Target	probe-labelled cysteine peptide fold change (10 µM)	probe-labelled cysteine peptide fold change (50 µM)
FOS_P01100_204_EKLEFILAAHRPACK (UniProt P01100)	0.0955	1.53
GLOD4_Q9HC38-2_41_VLRHEEFEEGCK (UniProt Q9HC38)	-0.835	-1.19
GATM_P50440_131_KAVAEIEEMCNILK (UniProt P50440)	-0.0751	-0.22
GSDMD_P57764_38_RVVQELDHGGEFIPVTSLQSSTGFQPYCLVVR (UniProt P57764)	0.275	-0.375
HDDC3_Q8N4P3_133_CTPEGWSEHR (UniProt Q8N4P3)	0.13	-0.00995
GCLM_P48507_35+46_CPSTHSEELHDCIQK (UniProt P48507)	-0.112	-0.843
GNB1_P62873_294_LLLAGYDDFNCNVWDALK (UniProt P62873)	0.0699	0.17
GSK3B_P49841_335_LTPLEACAHSFFDELRDPNVK (UniProt P49841)	0.133	0.0393
GTF3A_Q92664_191_AHEGYVCQK (UniProt Q92664)	0.112	-0.151
GRHPR_Q9UBQ7_288_NCVILPHIGSATHR (UniProt Q9UBQ7)	0.293	0.0427
GATD3B_A0A0B4J2D5_176+177_EFHQAGKPIGLCCIAPVLAAK<|>GATD3A_P0DPI2_176+177_EFHQAGKPIGLCCIAPVLAAK (UniProt P0DPI2)	-1.14	-2.38
HERC4_Q5GLZ8_58+60_HTVFVLDDGTVYTCGCNDLGQLGHEK (UniProt Q5GLZ8)	-0.0133	-1.05
GALNT7_Q86SF2_545_GFETAYCIDSMGK (UniProt Q86SF2)	-0.0613	0.095
HELZ_P42694_100_AVLCCMQLK (UniProt P42694)	-0.406	-1.27
GATD3B_A0A0B4J2D5_177_EFHQAGKPIGLCCIAPVLAAK<|>GATD3A_P0DPI2_177_EFHQAGKPIGLCCIAPVLAAK (UniProt P0DPI2)	-0.563	-1.98
HK3_P52790_190_CSGVEGQDVVQLLR (UniProt P52790)	0.199	-0.106
HAUS2_Q9NVX0_89_CHTLQSMNNHLEAVLK (UniProt Q9NVX0)	0.0751	-0.239
GPAA1_O43292_266_GGLLCTLQGK (UniProt O43292)	-0.168	-0.0244
FSCN1_Q16658_226_VAFRDCEGR (UniProt Q16658)	-0.244	-0.563

Target	probe-labelled cysteine peptide fold change (10 µM)	probe-labelled cysteine peptide fold change (50 µM)
GOLGA4_Q13439_1085_ILLFGCEK (UniProt Q13439)	-0.11	0.095
HGS_O14964_212_VCEPCYEQLNR (UniProt O14964)	0.0236	-0.13
FRMD8_Q9BZ67_206_LDSFLPAHLCK (UniProt Q9BZ67)	-0.0859	-0.347
GLA_P06280_56_FMCNLDCQEEPDSCISEK (UniProt P06280)	0.07	-0.0872
GNB1_P62873_148+149_ELAGHTGYLSCCR (UniProt P62873)	-0.185	-0.407
FKBP3_Q00688_133_KGDVVHCWYTGTLQDGTVFDTNIQTSAK (UniProt Q00688)	0.106	-0.0529
GDAP2_Q9NXN4_148_TAAESSLYSCYR (UniProt Q9NXN4)	-0.0153	0.00868
GTF3C5_Q9Y5Q8_75_DPYCHPVCANR (UniProt Q9Y5Q8)	0.121	0.621
GBF1_Q92538_1707_IDCFLPHLRDELFK (UniProt Q92538)	-0.0239	-0.111
FHOD1_Q9Y613_43_APTCSLDGALPLGAQIPAVHR (UniProt Q9Y613)	-0.105	0.425
GNL1_P36915_365_YKDGVVTIGCVGFPNVGK (UniProt P36915)	-0.0143	-0.869
GRN_P28799_178_CITPTGTHPLAK (UniProt P28799)	-0.279	-0.341
HDHD3_Q9BSH5_109_DFSHPCTWQVLDGAEDTLR (UniProt Q9BSH5)	-0.47	-1.92
GNAI2_P04899_326_EIYTHFTCATDTK (UniProt P04899)	0.0663	-0.0637
GTF3C4_Q9UKN8_376_CVPLYHPYQK (UniProt Q9UKN8)	0.0788	0.144
GPC4_O75487_341_VFQGCGPPK (UniProt O75487)	-0.24	-0.0603
HAUS6_Q7Z4H7_662_VISDCECVPQK (UniProt Q7Z4H7)	0.0385	-0.547
GPATCH1_Q9BRR8_485_AQLSPAAAAGHCSWNMALGGGTATLK (UniProt Q9BRR8)	-0.0776	-1.25
